What all share (details): mRNA level, 48 h; actives raise or lower the signal
Read-out in experiment [1]: Potassium channel subfamily K member 1 (KCNK1), KCNK1 (gene 3775)
In words: LTEA_HepaRG_KCNK1: Life Technologies and Expression Analysis (LTEA) Assay for Potassium channel subfamily K member 1 (KCNK1) using HepaRG (AID 2283511). The method in brief: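 HepaRG, 48 h exposure, 8-pt half-log series top 100 uM, 0.5% DMSO vehicle, duplicates. Readout: KCNK1 transcript by qRT-PCR (Fluidigm array), housekeeping-normalized; bidirectional curve fit relative to DMSO baseline.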

Read-out in experiment [2]: JUN Transcription Factor, JUN (gene 3725)
The experiment in a line: LTEA_HepaRG_JUN: Life Technologies and Expression Analysis (LTEA) Assay for JUN Transcription Factor using HepaRG (AID 2283513). The procedure, abridged:
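HepaRG, 48 h exposure, 8-pt half-log series top 100 uM, 0.5% DMSO, duplicate. JUN mRNA by qRT-PCR (Fluidigm), housekeeping-normalized (ACTB/GAPDH/POLR2A); bidirectional curve fit vs DMSO baseline.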

Read-out in experiment [3]: Lipase C (LIPC), LIPC (gene 3990)
The experiment in a line: LTEA_HepaRG_LIPC: Life Technologies and Expression Analysis (LTEA) Assay for Lipase C (LIPC) using HepaRG (AID 2283514). The method in brief: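 HepaRG, 48 h exposure, 8-pt half-log series from 100 uM in 0.5% DMSO, duplicates. Readout: LIPC mRNA by Fluidigm qRT-PCR, housekeeping-normalized (ACTB/GAPDH/POLR2A). Gain or loss fitted bidirectionally against DMSO baseline.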

Read-out in experiment [4]: MicroRNA 122 (MIR122), gene 406906
The experiment in a line: LTEA_HepaRG_MIR122: Life Technologies and Expression Analysis (LTEA) Assay for MicroRNA 122 (MIR122) using HepaRG (AID 2283516). Also: the transcript read is the microRNA miR-122. The procedure, abridged:
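qRT-PCR read-out (TaqMan, Fluidigm array), normalized to three housekeeping genes; HepaRG cells dosed 48 h at 8 concentrations up to 100 uM in 0.5% DMSO, duplicate; gain or loss fitted against DMSO baseline.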

Read-out in experiment [5]: matrix metalloproteinase-10 (MMP10), MMP10 (gene 4319)
The experiment in a line: LTEA_HepaRG_MMP10: Life Technologies and Expression Analysis (LTEA) Assay for matrix metalloproteinase-10 (MMP10) using HepaRG (AID 2283517). The procedure, abridged: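 Transcript levels come from Fluidigm qRT-PCR normalized to three housekeeping genes, with curves fitted bidirectionally against 0.5% DMSO. Human HepaRG cells were dosed for 48 hours at concentrations up to 100 uM.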

Read-out in the next experiment: MYC, MYC (gene 4609)
The experiment in a line: LTEA_HepaRG_MYC: Life Technologies and Expression Analysis (LTEA) Assay for MYC using HepaRG (AID 2283518). The procedure, abridged:
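MYC transcript changes, up or down relative to 0.5% DMSO, from TaqMan qRT-PCR normalized to three housekeeping genes. Human HepaRG cultures received chemicals for 48 h at eight half-log concentrations up to 100 uM, in duplicate.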

Read-out in experiment [6]: matrix metalloproteinase-3 (MMP3), MMP3 (gene 4314)
In words: LTEA_HepaRG_MMP3: Life Technologies and Expression Analysis (LTEA) Assay for matrix metalloproteinase-3 (MMP3) using HepaRG (AID 2283519). The method in brief: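 qRT-PCR read-out of MMP3 mRNA (normalised to three housekeeping genes) in HepaRG liver cells after 48 h chemical exposure; 8-point half-log series, top 100 uM, 0.5% DMSO vehicle. Bidirectional curve fitting against DMSO baseline.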

Read-out in experiment [7]: Paternally Expressed 10 (PEG10), PEG10 (gene 23089)
The experiment in a line: LTEA_HepaRG_PEG10: Life Technologies and Expression Analysis (LTEA) Assay for Paternally Expressed 10 (PEG10) using HepaRG (AID 2283520).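 As to AC50: differentiated HepaRG human liver cells in serum-free induction medium with 0.5% DMSO; PEG10 transcript by qRT-PCR normalised to ACTB GAPDH and POLR2A.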 The method in brief: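 qRT-PCR read-out: PEG10 mRNA normalised to three housekeeping genes, fitted bidirectionally against 0.5% DMSO vehicle. HepaRG cells received test chemicals for 48 h in serum-free induction medium, 8 points, top 100 uM, half-log steps.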

Read-out in experiment [8]: Lipoprotein lipase (LPL), LPL (gene 4023)
In words: LTEA_HepaRG_LPL: Life Technologies and Expression Analysis (LTEA) Assay for Lipoprotein lipase (LPL) using HepaRG (AID 2283515). The procedure, abridged: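 HepaRG, 48 h exposure, 8-pt half-log dilutions from 100 uM, 0.5% DMSO vehicle, duplicates; qRT-PCR (Fluidigm array) of LPL mRNA vs housekeeping genes; bidirectional curve fit relative to DMSO baseline.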

The source made the active and inactive calls. The calls were made as follows: active = hit-call score of the fitted dose curve at least 0.9, where 1 is the maximum; inactive = score below 0.9.

18 compounds from PubChem BioAssay (EPA / NIEHS) can be followed below.

For the compound `CCCCC(CC)C(=O)OCCOCCOCCOC(=O)C(CC)CCCC` (stereo unspecified), the outcome was “inactive” in experiment [1]; “inactive” in [2]; “inactive” in experiment [3]; “inactive” in experiment [4]; “inactive” in experiment [5]; “inactive” with MYC, MYC (gene 4609). The outcome in experiment [6] and in experiment [7] was inactive.

`OC[C@H]1O[C@@](CO)(O[C@H]2O[C@H](CO)[C@@H](O)[C@H](O)[C@H]2O)[C@@H](O)[C@@H]1O`: the call in experiment [1], in experiment [2], in experiment [3], in [8], in experiment [4] and in [5] was inactive. Further, the outcome with MYC, MYC (gene 4609) is “inactive”; in experiment [6] it was “inactive”; in experiment [7] it was “inactive”.

With `CC(=O)c1ccccc1`, the call in experiment [1], in experiment [2], in experiment [3], in experiment [8], in experiment [4] and in [5] was inactive. The outcome was “inactive” with MYC, MYC (gene 4609); “inactive” in experiment [6]; “inactive” in experiment [7].

As for `NNC(=O)c1ccncc1`, the outcome is “inactive” in experiment [1]; “inactive” in experiment [2]; “inactive” in experiment [3]; “inactive” in experiment [4]; “inactive” in [5]; “inactive” in the experiment with MYC, MYC (gene 4609). Besides, the result in experiment [6] and in experiment [7] was inactive.

In the case of `CCCCCCCCCCCCCCO`, the compound was called inactive in [1], in experiment [2], in [3], in [8], in experiment [4] and in experiment [5]. In addition, the outcome was “inactive” in the experiment with MYC, MYC (gene 4609); “inactive” in experiment [6]; “inactive” in experiment [7].

What is called AC50 is the midpoint of the concentration-response curve, whichever way the signal moves. As for `C=CCc1cc(S(=O)(=O)c2ccc(O)c(CC=C)c2)ccc1O`, the outcome in experiment [1] and in experiment [2] was inactive. The AC50 was 84.9 µM (active) in experiment [3]; 93.4 µM (active) in experiment [8]; 82 µM (active) in experiment [4]; 93.2 µM (active) in [5]; 90 µM (active) in the experiment with MYC, MYC (gene 4609); 92.2 µM (active) in experiment [6]. For the same compound, in experiment [7], the concentration at half-maximal activity (AC50) was 71 µM (active).

Take `O=S1(=O)CCCO1`: the outcome in experiment [1] was “inactive”; in experiment [2] it was “inactive”; in experiment [3] it was “inactive”; in [4], “inactive”; in experiment [5], “inactive”; in the experiment with MYC, MYC (gene 4609), “inactive”. The compound was called inactive in experiment [6] and in experiment [7].

Consider `CC(C)C(=O)Nc1ccc([N+](=O)[O-])c(C(F)(F)F)c1`, for which the call in experiment [1] and in [2] was inactive. The AC50 in experiment [3] is 55.5 µM (active); in [4], 60.8 µM (active); in [5], 50 µM (active); in the experiment with MYC, MYC (gene 4609), 50 µM (active); in experiment [6], 79.6 µM (active); in [7] it was 13.5 µM (active).

As to `CCCOc1ccc(S(=O)(=O)N2CCN(CC)CC2)cc1-c1nc2c(CC)n(Cc3ccccn3)nc2c(=O)[nH]1`, the outcome is “inactive” in experiment [1]; “inactive” in experiment [2]; “inactive” in experiment [3]; “inactive” in experiment [4]; “inactive” in experiment [5]; “inactive” with MYC, MYC (gene 4609). In addition, the outcome in experiment [6] and in [7] was inactive.

Consider `OCc1ccccc1`, for which the outcome was “inactive” in experiment [1]; “inactive” in [2]; “inactive” in experiment [3]; “inactive” in experiment [4]; “inactive” in [5]; “inactive” with MYC, MYC (gene 4609). Moreover, the outcome in experiment [6] and in experiment [7] was inactive.

As to `CCCCOC(=O)c1ccccc1`, the outcome is “inactive” in [1]; “inactive” in [2]; “inactive” in experiment [3]; “inactive” in experiment [4]; “inactive” in experiment [5]; “inactive” in the experiment with MYC, MYC (gene 4609). Besides, the compound was called inactive in experiment [6] and in experiment [7].

For `c1ccc2ncccc2c1`, the call in [1], in experiment [2], in experiment [3], in [8], in [4] and in experiment [5] was inactive. In addition, the outcome was “inactive” with MYC, MYC (gene 4609); “inactive” in experiment [6]; “inactive” in [7].

As for `CC[C@H](C)C(=O)O[C@H]1C[C@H](O)C=C2C=C[C@H](C)[C@H](CC[C@@H](O)C[C@@H](O)CC(=O)O)[C@H]21`, the outcome in [1] was “inactive”; in experiment [2], “inactive”; in experiment [3], “inactive”; in [4], “inactive”; in [5], “inactive”; in the experiment with MYC, MYC (gene 4609) it was “inactive”. Besides, the outcome in [6] and in experiment [7] was inactive.

`CCCCCCCCN(C)C`: the compound was classed as inactive in experiment [1], in experiment [2], in experiment [3], in experiment [8], in [4] and in [5]. The outcome in the experiment with MYC, MYC (gene 4609) is “inactive”; in experiment [6], “inactive”; in experiment [7], “inactive”.

Consider `CCc1cccc(CC)c1N`, for which the outcome in experiment [1] was “inactive”; in experiment [2] it was “inactive”; in experiment [3], “inactive”; in [4], “inactive”; in [5], “inactive”; with MYC, MYC (gene 4609) it was “inactive”. The compound was called inactive in experiment [6] and in experiment [7].

Regarding `Cc1ccc(S(=O)(=O)NC(=O)NN2CCCCCC2)cc1`, the outcome in experiment [1] was “inactive”; in experiment [2], “inactive”; in [3] it was “inactive”; in experiment [4], “inactive”; in [5], “inactive”; in the experiment with MYC, MYC (gene 4609), “inactive”. Also, the compound was classed as inactive in experiment [6] and in experiment [7].

`O=C(O)c1ccc2c(c1)nc(C(=O)NC1CCN(C3CC3)CC1)n2Cc1cc(-c2ccc(Cl)s2)on1`: the outcome in experiment [1] is “inactive”; in experiment [2], “inactive”; in experiment [3], “inactive”; in experiment [4], “inactive”; in [5], “inactive”; with MYC, MYC (gene 4609) it was “inactive”. The result in [6] and in [7] was inactive.

As for `CCCCCCCCCCCCCCCCOS(=O)(=O)O`, the compound was classed as inactive in experiment [1], in [2], in [3], in [8], in experiment [4] and in experiment [5]. In addition, the outcome is “inactive” with MYC, MYC (gene 4609); “inactive” in experiment [6]; “inactive” in experiment [7].
